Results from the supplement of paper PMC11732987, “Enantioselective OTUD7B fragment discovery through chemoproteomics screening and high-throughput optimisation” (Communications Chemistry, 2025).

Key:
Assay in all cases: log2 ratio of Biotin-Ahx-Ub-VS probe labelling (fragment/DMSO); higher = less target engagement (more negative = stronger competition), active = hit call of the paper (q ≤ 0.05, log2 ratio ≤ -1)
Conditions in all cases: compound concentration: 200 uM; treatment time: 3 h
USP16 = USP16 (UniProt Q9Y5T5)
Chain of USP16 (Q9Y5T5 whole entry, looked up, the tested form may be a part): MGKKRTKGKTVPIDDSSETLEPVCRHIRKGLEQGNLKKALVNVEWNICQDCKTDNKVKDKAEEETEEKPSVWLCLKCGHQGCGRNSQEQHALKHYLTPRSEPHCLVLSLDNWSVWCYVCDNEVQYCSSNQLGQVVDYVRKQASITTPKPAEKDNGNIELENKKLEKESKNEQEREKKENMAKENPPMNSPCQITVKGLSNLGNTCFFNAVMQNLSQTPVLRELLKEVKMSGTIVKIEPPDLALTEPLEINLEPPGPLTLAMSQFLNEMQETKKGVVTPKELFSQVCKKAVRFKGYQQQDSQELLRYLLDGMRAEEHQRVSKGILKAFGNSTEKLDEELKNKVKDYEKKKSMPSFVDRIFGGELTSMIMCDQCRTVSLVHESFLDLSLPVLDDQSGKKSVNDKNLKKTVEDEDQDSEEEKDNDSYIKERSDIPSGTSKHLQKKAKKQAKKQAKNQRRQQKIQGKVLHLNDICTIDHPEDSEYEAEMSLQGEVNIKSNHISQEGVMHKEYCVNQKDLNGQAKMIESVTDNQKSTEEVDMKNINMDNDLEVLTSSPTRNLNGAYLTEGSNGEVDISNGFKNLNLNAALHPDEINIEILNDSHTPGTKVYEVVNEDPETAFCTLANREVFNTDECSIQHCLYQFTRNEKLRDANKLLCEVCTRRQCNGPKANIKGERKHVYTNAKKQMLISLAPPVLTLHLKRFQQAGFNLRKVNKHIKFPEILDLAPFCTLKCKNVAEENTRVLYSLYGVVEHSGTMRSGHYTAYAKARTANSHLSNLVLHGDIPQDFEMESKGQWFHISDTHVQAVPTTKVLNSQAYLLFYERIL
Procedure, shortened: (§1)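 Using Biotin-Ahx-Ub-VS at 0.5 µM final for 1 h, DUBs were labelled in HEK293T lysate (495 µg per sample) that had first been treated in triplicate with fragment at 200 µM or vehicle for 3 h. NeutrAvidin enrichment, LysC and trypsin digestion and diaPASEF LC-MS/MS followed. Spectronaut label-free quantities were global-median-normalised. Values are average log2 fragment/vehicle ratios by unpaired t-test, using proteins with ≥2 unique peptides.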

USP19 = target: T1, USP19 (UniProt O94966)
T1 sequence (whole entry): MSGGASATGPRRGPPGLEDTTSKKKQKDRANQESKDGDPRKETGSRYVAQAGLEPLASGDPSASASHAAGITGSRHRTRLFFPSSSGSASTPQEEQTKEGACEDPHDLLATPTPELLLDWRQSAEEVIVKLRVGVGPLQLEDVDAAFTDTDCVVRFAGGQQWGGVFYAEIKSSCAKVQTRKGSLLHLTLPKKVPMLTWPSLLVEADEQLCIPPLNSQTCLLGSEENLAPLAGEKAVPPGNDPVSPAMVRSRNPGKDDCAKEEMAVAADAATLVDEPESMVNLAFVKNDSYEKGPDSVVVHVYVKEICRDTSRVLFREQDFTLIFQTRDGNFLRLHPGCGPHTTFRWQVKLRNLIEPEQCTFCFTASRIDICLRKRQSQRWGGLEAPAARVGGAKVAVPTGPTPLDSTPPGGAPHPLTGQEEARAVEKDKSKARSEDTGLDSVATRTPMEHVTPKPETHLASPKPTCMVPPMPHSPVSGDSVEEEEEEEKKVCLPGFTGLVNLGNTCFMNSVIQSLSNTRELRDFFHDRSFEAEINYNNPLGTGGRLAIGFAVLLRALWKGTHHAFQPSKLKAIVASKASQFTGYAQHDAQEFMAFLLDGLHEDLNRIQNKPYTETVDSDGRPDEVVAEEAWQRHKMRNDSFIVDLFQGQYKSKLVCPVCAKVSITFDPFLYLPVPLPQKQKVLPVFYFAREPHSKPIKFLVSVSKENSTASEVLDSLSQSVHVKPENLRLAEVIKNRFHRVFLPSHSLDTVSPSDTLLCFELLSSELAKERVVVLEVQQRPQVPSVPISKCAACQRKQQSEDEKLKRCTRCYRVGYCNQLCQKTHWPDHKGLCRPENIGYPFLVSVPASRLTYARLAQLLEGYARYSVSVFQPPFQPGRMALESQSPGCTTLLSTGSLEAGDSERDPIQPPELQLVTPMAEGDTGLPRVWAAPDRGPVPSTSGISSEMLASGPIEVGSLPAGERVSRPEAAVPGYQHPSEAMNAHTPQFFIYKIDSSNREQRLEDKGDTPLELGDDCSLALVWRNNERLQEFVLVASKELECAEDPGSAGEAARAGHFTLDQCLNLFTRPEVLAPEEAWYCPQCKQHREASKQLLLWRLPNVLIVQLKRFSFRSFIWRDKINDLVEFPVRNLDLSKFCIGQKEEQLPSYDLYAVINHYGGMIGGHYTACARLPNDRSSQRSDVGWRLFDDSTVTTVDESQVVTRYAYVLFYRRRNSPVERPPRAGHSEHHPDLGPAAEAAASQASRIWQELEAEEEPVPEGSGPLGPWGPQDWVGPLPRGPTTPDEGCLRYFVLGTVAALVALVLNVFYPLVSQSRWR
Procedure, shortened: as §1

USP24 = USP24 (UniProt Q9UPU5)
Chain of USP24 (Q9UPU5 whole entry): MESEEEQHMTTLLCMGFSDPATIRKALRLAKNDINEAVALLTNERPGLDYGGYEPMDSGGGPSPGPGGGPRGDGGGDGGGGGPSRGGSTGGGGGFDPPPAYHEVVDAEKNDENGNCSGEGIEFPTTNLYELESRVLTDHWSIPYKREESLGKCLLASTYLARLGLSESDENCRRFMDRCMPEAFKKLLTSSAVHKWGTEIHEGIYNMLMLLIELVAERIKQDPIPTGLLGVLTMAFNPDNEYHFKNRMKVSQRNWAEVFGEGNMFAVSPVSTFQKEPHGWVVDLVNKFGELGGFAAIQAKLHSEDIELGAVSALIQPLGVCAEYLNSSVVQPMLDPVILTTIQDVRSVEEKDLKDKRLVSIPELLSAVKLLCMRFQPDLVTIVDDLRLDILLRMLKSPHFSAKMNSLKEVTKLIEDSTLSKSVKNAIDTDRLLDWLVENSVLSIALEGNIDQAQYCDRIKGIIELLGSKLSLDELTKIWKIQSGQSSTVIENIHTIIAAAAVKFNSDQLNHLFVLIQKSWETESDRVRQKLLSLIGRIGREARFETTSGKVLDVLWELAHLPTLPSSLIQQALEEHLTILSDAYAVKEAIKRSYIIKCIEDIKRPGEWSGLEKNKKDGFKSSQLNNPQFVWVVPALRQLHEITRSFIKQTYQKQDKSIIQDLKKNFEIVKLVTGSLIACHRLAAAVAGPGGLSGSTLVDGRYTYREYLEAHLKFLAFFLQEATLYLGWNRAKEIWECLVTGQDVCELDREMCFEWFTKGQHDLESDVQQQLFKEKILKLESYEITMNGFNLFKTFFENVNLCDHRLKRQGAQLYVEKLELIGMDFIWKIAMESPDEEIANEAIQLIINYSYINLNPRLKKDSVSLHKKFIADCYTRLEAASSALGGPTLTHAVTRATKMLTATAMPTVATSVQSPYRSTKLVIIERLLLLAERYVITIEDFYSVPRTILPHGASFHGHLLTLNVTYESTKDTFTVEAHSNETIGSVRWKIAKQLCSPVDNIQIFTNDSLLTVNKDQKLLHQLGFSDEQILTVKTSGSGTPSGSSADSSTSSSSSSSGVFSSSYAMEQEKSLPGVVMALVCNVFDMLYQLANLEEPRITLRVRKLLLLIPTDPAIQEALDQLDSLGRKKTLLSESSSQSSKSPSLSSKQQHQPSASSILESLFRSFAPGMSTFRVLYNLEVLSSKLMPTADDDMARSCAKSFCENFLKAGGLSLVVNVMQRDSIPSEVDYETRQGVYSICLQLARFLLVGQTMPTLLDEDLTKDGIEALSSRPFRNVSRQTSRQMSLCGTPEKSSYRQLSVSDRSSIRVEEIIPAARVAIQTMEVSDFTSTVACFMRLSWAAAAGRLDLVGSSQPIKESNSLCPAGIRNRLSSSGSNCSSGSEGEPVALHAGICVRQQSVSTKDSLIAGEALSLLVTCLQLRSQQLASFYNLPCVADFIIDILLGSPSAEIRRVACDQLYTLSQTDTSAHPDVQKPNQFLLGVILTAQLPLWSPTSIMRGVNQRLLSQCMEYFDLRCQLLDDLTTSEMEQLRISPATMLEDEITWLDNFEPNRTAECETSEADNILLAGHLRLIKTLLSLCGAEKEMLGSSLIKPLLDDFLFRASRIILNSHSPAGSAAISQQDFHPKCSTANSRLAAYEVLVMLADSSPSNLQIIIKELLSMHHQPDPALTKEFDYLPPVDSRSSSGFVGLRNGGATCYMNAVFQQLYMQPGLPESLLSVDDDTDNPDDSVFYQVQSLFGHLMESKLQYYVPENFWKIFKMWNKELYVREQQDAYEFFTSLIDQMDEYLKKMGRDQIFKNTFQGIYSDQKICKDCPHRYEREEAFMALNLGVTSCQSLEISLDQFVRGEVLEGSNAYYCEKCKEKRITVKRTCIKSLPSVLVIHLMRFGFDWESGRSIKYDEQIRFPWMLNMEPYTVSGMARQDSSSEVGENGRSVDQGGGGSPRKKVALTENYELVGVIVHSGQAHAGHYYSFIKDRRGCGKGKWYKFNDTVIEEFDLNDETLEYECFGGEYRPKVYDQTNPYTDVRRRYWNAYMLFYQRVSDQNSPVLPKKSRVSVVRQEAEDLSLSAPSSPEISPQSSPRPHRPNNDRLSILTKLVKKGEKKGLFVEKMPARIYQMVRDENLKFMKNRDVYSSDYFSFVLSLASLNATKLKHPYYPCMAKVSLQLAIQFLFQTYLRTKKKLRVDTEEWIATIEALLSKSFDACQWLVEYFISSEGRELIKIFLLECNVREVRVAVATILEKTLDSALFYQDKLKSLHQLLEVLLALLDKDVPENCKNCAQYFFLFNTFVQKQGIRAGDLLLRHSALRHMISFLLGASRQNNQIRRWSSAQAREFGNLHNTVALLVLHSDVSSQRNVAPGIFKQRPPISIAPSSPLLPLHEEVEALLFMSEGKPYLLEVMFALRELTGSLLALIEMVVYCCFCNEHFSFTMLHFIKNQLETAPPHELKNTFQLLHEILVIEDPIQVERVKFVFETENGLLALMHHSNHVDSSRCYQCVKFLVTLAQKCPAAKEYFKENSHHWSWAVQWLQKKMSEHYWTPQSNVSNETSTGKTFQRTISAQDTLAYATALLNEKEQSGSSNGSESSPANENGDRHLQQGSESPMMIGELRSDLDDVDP
Procedure, shortened: as §1

USP25 = target: T2, USP25 (UniProt Q9UHP3)
T2 sequence (whole entry): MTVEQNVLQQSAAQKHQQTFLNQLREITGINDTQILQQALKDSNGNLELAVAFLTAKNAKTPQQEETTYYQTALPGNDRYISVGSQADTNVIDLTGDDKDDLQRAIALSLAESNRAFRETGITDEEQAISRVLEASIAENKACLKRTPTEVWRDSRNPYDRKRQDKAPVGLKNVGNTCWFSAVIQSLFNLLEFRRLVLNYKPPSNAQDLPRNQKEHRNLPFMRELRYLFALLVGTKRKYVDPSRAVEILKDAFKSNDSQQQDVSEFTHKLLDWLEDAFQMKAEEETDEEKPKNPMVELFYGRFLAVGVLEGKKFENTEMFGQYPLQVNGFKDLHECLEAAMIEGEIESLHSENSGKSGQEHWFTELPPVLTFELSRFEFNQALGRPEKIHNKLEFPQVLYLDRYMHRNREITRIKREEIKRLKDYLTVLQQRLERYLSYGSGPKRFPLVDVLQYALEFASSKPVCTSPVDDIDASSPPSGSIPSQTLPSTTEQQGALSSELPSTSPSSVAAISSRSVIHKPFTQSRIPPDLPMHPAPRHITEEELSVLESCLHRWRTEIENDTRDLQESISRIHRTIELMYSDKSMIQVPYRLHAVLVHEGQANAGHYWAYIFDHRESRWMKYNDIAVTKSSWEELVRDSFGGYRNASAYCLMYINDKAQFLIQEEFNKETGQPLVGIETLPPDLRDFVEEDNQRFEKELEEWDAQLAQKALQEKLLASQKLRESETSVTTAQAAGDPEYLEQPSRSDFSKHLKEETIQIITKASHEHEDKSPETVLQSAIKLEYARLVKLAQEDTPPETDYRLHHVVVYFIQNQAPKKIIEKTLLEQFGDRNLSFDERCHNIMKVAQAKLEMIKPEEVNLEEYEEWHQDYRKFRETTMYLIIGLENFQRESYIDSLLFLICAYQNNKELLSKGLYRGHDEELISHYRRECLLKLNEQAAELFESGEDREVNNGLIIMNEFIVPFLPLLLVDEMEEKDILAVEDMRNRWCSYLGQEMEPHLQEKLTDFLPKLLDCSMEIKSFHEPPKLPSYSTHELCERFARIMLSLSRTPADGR
Procedure, shortened: as §1

USP28 = target: T3, USP28 (UniProt Q96RU2)
T3 sequence (whole entry): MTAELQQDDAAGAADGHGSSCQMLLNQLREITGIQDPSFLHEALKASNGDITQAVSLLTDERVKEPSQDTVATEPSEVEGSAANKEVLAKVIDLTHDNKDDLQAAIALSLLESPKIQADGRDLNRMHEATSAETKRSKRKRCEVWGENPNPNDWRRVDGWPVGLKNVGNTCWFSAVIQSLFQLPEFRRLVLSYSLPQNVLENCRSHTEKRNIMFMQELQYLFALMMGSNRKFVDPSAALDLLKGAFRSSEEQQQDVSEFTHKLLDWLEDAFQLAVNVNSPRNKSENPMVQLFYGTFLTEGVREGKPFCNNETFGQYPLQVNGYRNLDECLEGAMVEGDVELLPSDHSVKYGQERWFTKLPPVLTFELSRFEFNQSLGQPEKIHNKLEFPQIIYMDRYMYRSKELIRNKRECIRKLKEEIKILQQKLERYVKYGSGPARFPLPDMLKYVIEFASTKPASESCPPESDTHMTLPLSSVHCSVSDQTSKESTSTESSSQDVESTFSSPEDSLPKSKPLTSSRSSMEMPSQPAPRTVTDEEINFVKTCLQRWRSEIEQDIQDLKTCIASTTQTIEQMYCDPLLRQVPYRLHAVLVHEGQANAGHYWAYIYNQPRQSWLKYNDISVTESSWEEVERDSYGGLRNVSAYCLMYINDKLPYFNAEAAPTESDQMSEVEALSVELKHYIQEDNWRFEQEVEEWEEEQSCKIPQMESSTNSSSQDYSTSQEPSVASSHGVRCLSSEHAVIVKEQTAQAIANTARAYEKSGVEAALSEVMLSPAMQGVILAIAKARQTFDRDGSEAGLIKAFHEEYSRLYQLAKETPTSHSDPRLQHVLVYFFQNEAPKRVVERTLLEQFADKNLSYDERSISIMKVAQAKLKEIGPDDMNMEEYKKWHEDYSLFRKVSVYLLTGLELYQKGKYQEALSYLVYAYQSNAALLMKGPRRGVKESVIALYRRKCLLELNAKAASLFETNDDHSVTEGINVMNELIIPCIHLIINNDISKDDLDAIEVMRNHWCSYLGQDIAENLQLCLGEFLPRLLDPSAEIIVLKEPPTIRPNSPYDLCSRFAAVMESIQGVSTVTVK
Procedure, shortened: as §1

Measured: log2 ratio of Biotin-Ahx-Ub-VS probe labelling

CC(NC(=O)CCl)c1noc(Cc2ccccc2)n1 (stereo not given)
inactive: USP16 -0.296 | USP19 -0.307 | USP24 -0.498 | USP25 -0.593 | USP28 -0.789
